Source: PubChem
Most compounds without a hit are left out; they make up all but 6.6% or so of the library.
TGFb SMAD3 inh – TGF-b pathway inhibition; HepG2 CAGA-GFP TGF-b/SMAD3 reporter, GFP fluorescence, 18 h; TGF-beta stimulated, 500 pg/mL final; Potency, µM (titrated, usually from 46.1 µM), hits mostly inhibitors; 1.2% of 410,000 active; note: nearly all actives have a fitted effect of over 65% in size
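Read-out: total well GFP (ex488/em500-530) summed from mean per-cell fluorescence. Cells: HEPG2 CAGA-GFP, 1% FBS DMEM, 18 h at 37 degrees C with 500 pg/mL final TGF-beta. Unstimulated wells served as the full-inhibition control; stimulated DMSO wells = 0%.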
HT1080 IDH1KD tx – toxicity to HT-1080 IDH1 knockdown cells (counter line) | HT-1080 IDH1 knockdown viability, ATP luminescence, 48 h | Potency, µM (highest dose often 46.1 µM), most hits filed as cytotoxic | 2% of 360,000 active | AID 686971
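Assay cells: HT-1080 with IDH1 knockdown, 750 per well, RPMI/5% FBS. Exposure: 48 h at 37 °C following 2 h pre-incubation. Read: CellTiter-Glo luminescence; fitted concentration-response, curve class assigned.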
HepG2 tox-1 – kills HepG2 cells in TGF-b inhibitor counter-screen; HepG2 CAGA-GFP viability, ATP luminescence, 18 h; Potency, µM (series often up to 46.1 µM), actives largely listed as cytotoxic; 0.76% of 410,000 active; AID 588856
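CellTiter-Glo luminescence gave cytotoxicity after 18 hours at 37 degrees C. The cells were HepG2 CAGA-GFP in 1% FBS DMEM, stimulated with 500 pg/mL TGF-beta after compound addition. %Activity was normalised to no-cell wells (complete cell-killing) and DMSO (no toxicity), and curves were fitted and classified.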
KB-V1 MDR tox – KB-V1 MDR subline cytotoxicity; KB-V1 MDR cells viability, CellTiter-Glo, 72 h; Potency, µM (doses to about 46.1 µM), hits mostly cytotoxic; 3.4% of 400,000 active; AID 1347076; note: nearly all actives have a fitted effect of over 60% in size
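Readout: CellTiter-Glo luminescence, 10 min after addition. Cells: KB-V1 MDR subline, 72 h at 37 degrees C with compound. Analysis: corrected, normalized data fitted to concentration-effect curves.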
KB-3-1 tox – kills parental KB-3-1 adenocarcinoma cells. 1.4% of 400,000 active. Potency, µM (highest dose often 46.1 µM), most hits filed as cytotoxic. KB-3-1 viability, CellTiter-Glo ATP luminescence, 72 h; note: nearly all actives have a fitted effect of over 60% in size
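Cells are dispensed, compounds pinned in, plates held at 37 °C for 72 h, then CellTiter-Glo is added and luminescence read after 10 minutes. Cell line: parental KB-3-1 in phenol-red-free DMEM, 10% FBS.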
HT1080NT lethal – kills 2HG-producing HT-1080-NT fibrosarcoma cells; HT-1080-NT fibrosarcoma viability, CellTiter-Glo ATP luminescence, 48 h; Potency, µM (doses to about 46.1 µM), usual class: cytotoxic; 1.6% of 360,000 active;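 note: NT is the 2HG producing partner of a matched IDH1 knockdown line; nearly all actives have a fitted effect of over 55% in size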
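A 48-hour cytotoxicity screen used HT-1080-NT cells plated 2 hours before compound delivery. ATP-based CellTiter-Glo luminescence measured viability, normalized to DMSO and no-cell controls.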
TGFb confirm – confirmation of TGF-b signaling inhibitors in HepG2 reporter cells; HepG2 CAGA-GFP TGF-b reporter, GFP fluorescence, 18 h; cells stimulated with TGF-beta, 500 pg/mL; shares compounds with TGFb SMAD3 inh; Potency, µM (doses to about 46.1 µM), actives largely listed as inhibitors; 63% of 1,600 active; AID 720534; note: nearly all actives have a fitted effect of over 65% in size
HepG2 tox-2 – HepG2 cytotoxicity, TGF-b inhibitor counterscreen; shares compounds with TGFb SMAD3 inh; HepG2 CAGA-GFP viability, ATP luminescence, 18 h; cells stimulated with TGF-beta, 500 pg/mL; Potency, µM (titrated, usually from 46.1 µM), hits mostly inhibitors; 27% of 1,600 active; AID 720535; note: nearly all actives have a fitted effect of over 70% in size
TGFb CCL64 inh – blocks TGF-b signaling in CCL64 reporter cells; shares compounds with TGFb SMAD3 inh; CCL64 CAGA-GFP reporter, TGF-b stimulated, GFP fluorescence, 18 h; Potency, µM (highest dose often 46.1 µM), most hits filed as inhibitors; 41% of 1,600 active; AID 720536; note: nearly all actives have a fitted effect of over 65% in size
TGFb COP inh – validation of TGF-b inhibitors in HepG2 COP promoter reporter | shares compounds with TGFb SMAD3 inh | HepG2 COP-GFP TGF-b reporter, GFP fluorescence, 18 h; cells stimulated by added recombinant TGF-beta | Potency, µM (doses to about 46.1 µM), actives largely listed as inhibitors | 3% of 1,600 active; note: nearly all actives have a fitted effect of over 70% in size
Hits are given with their value; – = inactive; ? = inconclusive; · = no result given. Calls come from the whole dose curve; as a rule, active = well fitted curve in the direction sought with a large enough effect; inconclusive = small, poorly fitted or top-dose-only effect, or another doubt; inactive = no such curve, though single readings can be large; an effect the other way counts as inactive or inconclusive.

SMILES | TGFb SMAD3 inh | HT1080 IDH1KD tx | HepG2 tox-1 | KB-V1 MDR tox | KB-3-1 tox | HT1080NT lethal | TGFb confirm | HepG2 tox-2 | TGFb CCL64 inh | TGFb COP inh
CCN=C1NN=C(c2cc(C)n(CCc3ccccc3)c2C)CS1 | – | – | – | ? | – | – | · | · | · | ·
Cc1ccc(NC(=O)c2cc(S(=O)(=O)N(C)C)ccc2N2CCCC2)cc1F | 10µM | – | – | ? | – | – | 13µM | – | 18.4µM | –
COc1ccc(NS(=O)(=O)c2ccc3[nH]c4c(c3c2)CCCC4)c(OC)c1 | ? | · | – | – | – | · | · | · | · | ·
O=C(Nc1ccc(Cl)cc1)c1cc2c(cc1O)[nH]c1ccccc12 | 6.31µM | 14.6µM | – | ? | ? | 14.6µM | 7.31µM | 5.17µM | 3.26µM | –
C/C(=N/NC(=O)c1ccc(C(C)(C)C)cc1)c1ccccn1 | ? | 5.8µM | – | ? | 2.59µM | 7.31µM | 2.59µM | ? | 9.2µM | –
COc1ccc(N2CCc3c(C)nc4c(OC)cccc4c32)cc1 | 11µM | 3.3µM | – | ? | 4.6µM | 3.7µM | 15µM | ? | 26µM | –
COCCNC(=O)c1noc2c1CCc1cc(OC)ccc1-2 | – | – | – | – | – | – | · | · | · | ·
CC(=O)c1ccc(NC(=O)COCc2cc(-c3ccco3)on2)cc1 | – | · | – | – | – | · | · | · | · | ·
Cc1cc(C)cc(NC(=O)c2cc(S(=O)(=O)NCCC3=CCCCC3)ccc2F)c1 | ? | · | – | ? | – | · | · | · | · | ·
Oc1ccc(C[C@H]2CNC(=S)N2CC2CCCN2C[C@H](Cc2ccccc2)N2C[C@H](Cc3ccc(O)cc3)N(CC3CCCCC3)C2=S)cc1 (stereo partly drawn) | 5.6µM | 26µM | – | ? | ? | ? | 15µM | ? | 4.1µM | –
Cn1c(=O)oc2cc(S(=O)(=O)N3CCCC(C(=O)NC4CCCc5ccccc54)C3)ccc21 (stereo not drawn) | 0.562µM | – | – | ? | 5.8µM | – | ? | ? | – | –
CCOC(=O)c1sc(NC(=O)Nc2ccc(Cl)cc2)cc1C | 5.62µM | ? | – | ? | ? | ? | ? | ? | 16.4µM | –
Cc1noc2ncnc(Oc3ccc4ccccc4c3)c12 | – | – | – | ? | – | – | · | · | · | ·
Nc1cc(S(=O)(=O)N2CCOCC2)ccc1N1CCCCC1 | – | – | – | – | – | – | · | · | · | ·
COc1ccc(-c2[nH]ncc2CN2CCC(O)(c3ccc(Cl)cc3)CC2)cc1 | 6.31µM | ? | – | ? | – | ? | ? | ? | 9.2µM | –
COc1ccc(CNC(=O)C[C@H]2C[C@H](C(=O)N3CCCCC3)[C@@]3(CCc4ccccc4)c4[nH]c5ccc(Cl)cc5c4CCN3C2=O)cc1OC | 6.3µM | – | – | – | – | – | 8.2µM | – | 6.5µM | –
COc1cc(C2c3cc4c(cc3OC(NCCc3ccccc3)C2C)OCO4)cc(OC)c1OC (stereo not drawn) | ? | 1µM | – | 2.9µM | 4.1µM | 1µM | ? | – | 16µM | –
COc1ccc(S(=O)(=O)n2nc(-c3ccc(Cl)cc3)cc2N)cc1 | 13µM | 18µM | – | – | ? | 18µM | ? | ? | ? | –
